Records with an inconclusive call do not appear. The source made the active and inactive calls. The call rests on the fitted dose curve; in most records, active means well fitted inhibition curve with a large enough effect in the signal ratio, with a control signal flat (not every such curve was filed as active); inconclusive means small, poorly fitted or top-dose-only effect, or effect the other way, or a change in a side signal; inactive means flat fitted curve, though single readings scatter; the % refers to the signal ratio.
biological target: Glucocorticoid receptor (Homo sapiens) (UniProt P04150); experiment: qHTS assay for small molecule antagonists of glucocorticoid receptor signaling (AID 588533); settings: HeLa MMTV-bla, GRE beta-lactamase ratio, antagonist mode, 18 h; series mostly up to 76.8 µM; activity change, negative = inhibition: at the top concentration
Sequence (P04150 whole entry, looked up): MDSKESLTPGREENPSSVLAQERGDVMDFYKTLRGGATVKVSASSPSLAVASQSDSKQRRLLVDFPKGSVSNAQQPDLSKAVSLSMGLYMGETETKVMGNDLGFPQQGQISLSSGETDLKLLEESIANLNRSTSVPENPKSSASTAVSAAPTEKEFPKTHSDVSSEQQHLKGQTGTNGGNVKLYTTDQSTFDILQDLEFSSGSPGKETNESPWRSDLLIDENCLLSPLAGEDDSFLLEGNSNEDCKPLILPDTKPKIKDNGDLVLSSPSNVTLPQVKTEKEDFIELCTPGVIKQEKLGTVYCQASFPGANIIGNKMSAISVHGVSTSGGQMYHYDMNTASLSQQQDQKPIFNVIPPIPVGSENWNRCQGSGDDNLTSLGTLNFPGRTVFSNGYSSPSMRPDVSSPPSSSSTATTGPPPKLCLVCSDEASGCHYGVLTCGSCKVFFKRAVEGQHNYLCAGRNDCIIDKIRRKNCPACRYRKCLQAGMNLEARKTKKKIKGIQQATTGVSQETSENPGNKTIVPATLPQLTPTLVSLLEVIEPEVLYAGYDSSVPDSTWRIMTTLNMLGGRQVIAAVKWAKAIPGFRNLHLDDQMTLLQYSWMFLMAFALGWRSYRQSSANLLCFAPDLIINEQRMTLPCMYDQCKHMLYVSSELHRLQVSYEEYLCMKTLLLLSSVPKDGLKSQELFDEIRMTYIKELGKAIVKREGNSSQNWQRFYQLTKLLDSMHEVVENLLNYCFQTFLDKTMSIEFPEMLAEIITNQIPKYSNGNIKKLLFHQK
Excerpt: NIH Chemical Genomics Center [NCGC] U.S. Environmental Protection Agency [EPA] National Institutes of Environmental Health Sciences [NIEHS] National Toxicology Program [NTP] NCGC Assay Overview The Glucocorticoid receptor (GR), a nuclear receptor subfamily member and its natural ligands includes […] etc. The GR is a validated drug target for inflammation. GR ligands such as dexamethasone are clinically available as anti-inflammatory drugs. Glucocorticoids implicate a role in carbohydrate, protein and lipid metabolisms and programmed cell death. They are also a component of many chemotherapy regimens for the treatment of leukemias, lymphomas, and myelomas because of their role in the induction of apoptosis.
NCGC Assay Protocol Summary Using a beta-lactamase reporter-gene under control of glucocorticoid response element (GRE), a cell-based assay [CellSensor MMTV-bla HeLa cell line assay developed by Invitrogen] was used to measure GR ligands signaling. CellSensor MMTV-bla HeLa cells were used with assay medium containing 1% charcoal/dextran treated FBS, 0.1 mM NEAA, 1 mM sodium pyruvate and 25mM HEPES. The assay was performed in clear bottom black Greiner 1536-well plates. Library compounds were measured for their ability to inhibit the reporter gene activity. Compounds were screened in a titration series in 1536-well format. […] Data was normalized relative to Dexamethasone control (2 nM, 100%), and DMSO only wells (basal, 0%). Concentration-response titration points for each compound were fitted to the Hill equation yielding concentrations of half-maximal inhibition (IC50) and maximal response (efficacy) values. qHTS protocol for GR beta-lactamase assay in antagonist mode [Step] [Parameter] [Value] [Description] 1. Reagent; 5 uL; 1500 cells/well 2. Incubation; 37 C for 3-5 hrs 3. Compounds; 23 nL; 0.59 nM to 92 uM 4. […] Agonist (Stimulator); 1uL; Dexamethasone at 2 nM (final) concentration 6. Incubation; 37 C for 18 hrs 7. Detection reagent; 1 uL of CCF4-dye 8. Incubation; RT for 2 hrs 9. Detection; Fluorescence; Envision plate reader
On the % scale 0 is the no-effect control and ±100 the full control effect.

SMILES | activity change, negative = inhibition | Potency
COc1nc(NC(C)C)nc(NC(C)C)n1 | 3.72% (inactive) | –
ClC1=C(Cl)C2(Cl)C3C4C=CC(C4)C3C1(Cl)C2(Cl)Cl (stereo not given) | -16% (inactive) | –
C1CCC2CCCCC2C1 (stereo not given) | -16.2% (inactive) | –
CCNc1nc(Cl)nc(NC(C)C)n1 | -6.96% (inactive) | –
CCCCOC(=O)c1ccccc1C(=O)OCCCC | -7.59% (inactive) | –
Cc1ccc(O)c(C)c1 | – | inactive
Nc1ccc(Br)cc1 | -17.5% (inactive) | –
C=CCc1ccc2c(c1)OCO2 | -1.09% (inactive) | –
Clc1nc(Cl)nc(Cl)n1 | 11.9% (inactive) | –
C=CC(C)=O | 15.4% (inactive) | –
O=C(O)COc1cc(Cl)c(Cl)cc1Cl | -8.04% (inactive) | –
CCS(=O)CCSP(=O)(OC)OC (stereo not given) | 0.169% (inactive) | –
Cc1cccc([N+](=O)[O-])c1 | – | inactive
BrCCBr | – | inactive
CCSC(=O)Cl | -4.75% (inactive) | –
O=C(Cl)/C=C/C(=O)Cl | 15.4% (inactive) | –
C=CCOC(C)=O | -9.81% (inactive) | –
C=C(C)C(=O)OCC1CO1 (stereo not given) | 5.32% (inactive) | –
Oc1ccc(Cl)cc1Cl | – | inactive
O=C(O)COc1ccc(Cl)cc1Cl | – | inactive

SMILES | activity change, negative = inhibition | Potency
CC(C)N1C(=O)c2ccccc2NS1(=O)=O | -3.47% (inactive) | –
C=CC(=C)C | 5.36% (inactive) | –
Nc1ccccc1Cl | -5.94% (inactive) | –
C[N+](C)(C)Cc1ccccc1 | 9.31% (inactive) | –
CNC(=O)Oc1cccc2c1OC(C)(C)O2 | 11.6% (inactive) | –
NC(=S)Nc1ccccc1 | – | inactive
CC(O)CCl (stereo not given) | – | inactive
Nc1c(Cl)c(Cl)nc(C(=O)O)c1Cl | – | inactive
ClCBr | 10.8% (inactive) | –
CCCCOCCOP(=O)(OCCOCCCC)OCCOCCCC | – | inactive
c1nc[nH]n1 | -6.96% (inactive) | –
OCC(Br)CBr (stereo not given) | -1.2% (inactive) | –
Brc1ccccc1 | – | inactive
CNC(=O)Oc1ccccc1OC(C)C | -0.477% (inactive) | –
C=CC(N)=O | – | inactive
ClC(Cl)(Cl)c1ccccc1 | – | inactive
c1ccc(OP(Oc2ccccc2)Oc2ccccc2)cc1 | – | inactive
CCOP(=S)(OCC)Oc1ccc([N+](=O)[O-])cc1 | – | inactive
CC(C)(OO)c1ccccc1 | 16.2% (inactive) | –
Clc1ccc2ccccc2c1 | 3.58% (inactive) | –
